Screening data as filed in PubChem.
Rows were chosen to be rich in hits. Some 3.6% of all compounds tested hit in one or more screens of this group.
MazEF act – activators of E. coli MazEF toxin-antitoxin RNase, primary screen, biochemical, fluorescence, uHTS. Endoribonuclease toxin MazF (Escherichia coli (strain K12)), P0AE70. FAM/BHQ RNA-DNA oligo cleavage fluorescence, 5 h. activation, % at 20 µM. 0.32% of 350,000 active. AID 504720, 2011; in the data active = activation above about 50%
Anthrax LF inh2 – Bacillus anthracis LF protease inhibitors, primary screen, biochemical, multiplex microsphere, MLPCN library; multiplex microsphere protease cleavage assay; inhibition, % at 10 µM; 0.12% of 360,000 active; AID 588501, 2011; note: plate controls were buffer without enzyme for full effect and enzyme alone for no effect
Autofluor counter – counter-screen for toxin protease inhibitors: compound fluorescence; 3.1% of 360,000 active; compound autofluorescence counterscreen, microsphere flow cytometry; stronger effect = higher value; fluorescence intensity (test concentration not listed); AID 624483; in the data active = fluorescence intensity above about 16000; inconclusive = no clear call, values can overlap the other calls
BoNT A protease – BoNT/A light chain protease inhibitors, primary screen, biochemical, flow cytometry, MLPCN library | Botulinum neurotoxin type A light chain protease (Clostridium botulinum A str. ATCC 3502) | multiplex microsphere protease substrate cleavage | 0.17% of 360,000 active | AID 588499, 2011 | inhibition, % at 10 µM; note: plate controls were buffer without enzyme for full effect and enzyme alone for no effect
BoNT F protease – BoNT/F light chain protease inhibitors, primary screen, biochemical, flow cytometry, MLPCN library; inhibition, % at 10 µM; AID 588497, 2011; 0.22% of 360,000 active; Multiplex microsphere protease cleavage assay; in the data active = inhibition above about 35%, passing the limit was not always enough; inconclusive = no clear call, values can overlap the other calls; note: plate controls were buffer without enzyme for full effect and enzyme alone for no effect
* hit, by the source's call; u = inconclusive; x = no result shown; + = active, no number. Cut-off read from the data, not from the text of the source, unless noted: active = inhibition above about 30%; inconclusive = no clear call, values can overlap the other calls; inactive = below that.

SMILES	MazEF act	Anthrax LF inh2	Autofluor counter	BoNT A protease	BoNT F protease
O=C(OCCN1C(=O)c2cccc3c(N4CCOCC4)ccc(c23)C1=O)c1ccc(Cl)cc1Cl	-802	24	4710	51*	19
CCCNC(=S)Nc1ccc(Oc2ccccc2)cc1	-2	-2	20489*	0	-3
COc1cccc(NC(=O)NCCCSC2CCCCC2)c1	2	-3	21430*	-2	-4
COC(=O)CNC(=O)CNC(=O)c1nn(-c2ccc(OC)c(Cl)c2)c(=O)c2ccccc12	5	-1	3532	-1	-24
O=c1[nH]c(SCc2ccccc2Cl)nc2c1CCC2	4	-2	23543*	-3	-2
CC1Cc2ccccc2N1C(=O)COC(=O)c1ccccc1NCCO (centres undefined)	4	0	6754	-4	0
COc1cccc(/C=N/NC(=O)CNC(=O)C(c2ccccc2)c2ccccc2)c1O	-4	3	4751	0	3
CCCC(=O)Nc1c(-c2cccs2)c(=O)c2ccccc2n1C	2	0	21477*	2	-1
CC(C)N1C(=O)CCC1C(=O)NC1CCCC1 (centres undefined)	-2	-4	20690*	6	9
COc1ccccc1N(CN1CCCC1=O)C(=O)c1ccccc1F	2	-4	4143	0	2
O=C1CC(N2CCN(C/C=C/c3ccccc3)CC2)C(=O)N1Cc1ccc(N2CCCC2=O)cc1 (centres undefined)	-7	-7	19939*	0	-2
Cc1nc(NCCCN2CCOCC2)c2cnn(-c3ccccc3)c2n1	5	7	3525	0	-2
O=C(Nc1ccc(Br)cc1)c1cccnc1N1CCCCC1	-14	-8	21086*	8	5
CNc1oc(-c2cccc3ccccc23)nc1C#N	-6	-5	3241	0	0
Cc1ccc(NC2CC(=O)N(c3ccc(N4CCCCC4)cc3)C2=O)cc1 (centres undefined)	4	-1	7540	-1	-2
CCn1c(CCn2ccnc2C)n[nH]c1=S	-8	-9	18972*	u	6
CCOc1ccc(-c2cc(CCCC(=O)NCCc3ccc(OC)c(OC)c3OC)no2)cc1	0	-2	22608*	0	-1
COC(=O)c1sccc1NC(=O)Nc1ccc(F)cc1F	2	-5	4322	1	-4
COC(=O)Nc1ccc(NC(C)=O)cc1	1	-1	23186*	-1	-1
CCCCCOc1ccc(C2C(C(=O)c3ccc(C)o3)=C(O)C(=O)N2c2cc(C)on2)cc1 (centres undefined)	-4	-2	5389	1	2
CCN1CCCCC(=N/O)/C(=N/O)CCCC1	11	5	3542	-1	38*
CCN(CC)CCCn1c(=S)[nH]c2cc(OC)c(OC)cc2c1=O	0	-1	22782*	u	-8
Cc1ccc(-c2nnc(CSc3nc4cc5c(cc4cc3C)OCO5)o2)cc1	437*	4	9192	0	-1
CCOCCc1nnc(NC(=O)C2CC(=O)N(CCc3ccc(F)cc3)C2)s1 (centres undefined)	2	-2	3965	2	1
CC(NS(=O)(=O)c1cccc(Cl)c1F)[C@H](O)c1ccccc1 (some centres undefined)	9	-7	3760	0	-2
SMILES	MazEF act	Anthrax LF inh2	Autofluor counter	BoNT A protease	BoNT F protease
O=C1CCCN1CCC(=O)N1CCCC(N2CCN(c3ccccc3F)CC2)C1 (centres undefined)	-1	-2	6319	-2	-3
COc1cc2cc(C(c3nnnn3Cc3ccc(F)cc3)N3CCCCCC3)c(=O)[nH]c2cc1OC (centres undefined)	2	5	18413*	u	0
Cc1ccc(C(=O)OCc2cc(=O)n3c(C)csc3n2)s1	-16	-5	2867	0	7
COc1ccc(C(=O)Nc2ccc(Cl)cc2C(=O)N2CCCC(C)C2)cc1OC (centres undefined)	-6	-2	2174	-1	-8
O=C(NCCc1csc(-c2ccc(Cl)cc2)n1)c1ccco1	1	-1	4359	-2	-2
COc1ccc(-c2nn3c(-c4cccc(C)c4)nnc3s2)cc1OC	33	-5	16794*	-3	-5
O=C(NCCc1ccccc1)c1nc2ncccn2n1	3	-1	7988	0	3
COc1nc(OCCNS(=O)(=O)c2ccc(C)cc2)nc(N(C)C)n1	4	8	3636	1	-7
O=S(=O)(NCC1CCCN(Cc2ccccc2O)C1)c1cccc2cccnc12 (centres undefined)	-12	-2	5187	2	-6
COc1ccc(S(=O)(=O)N2Cc3ccccc3CC2C(=O)Nc2nccs2)cc1 (centres undefined)	-6	-3	23488*	-1	-5
CC(=O)Nc1ccc(NC(=O)COc2cccc3ccccc23)cc1	0	-2	3810	0	-4
COC(=O)c1c(C)nc2ccccc2c1C(=O)O	-5	0	2245	0	-1
Nc1c(C(=O)Nc2ccccc2F)sc2nc(Cc3ccccc3)cc(C(F)(F)F)c12	+	8	10566	6	7
O=C(NCCCN1CCCC1=O)C(=O)NCC1OCCCN1S(=O)(=O)c1ccccc1 (centres undefined)	3	-3	2823	0	-2
CCN(CC)c1ccc(/C=C(\C#N)C(=O)c2ccc(Br)cc2)cc1	-662	46*	97679*	49*	61*
CCOCCCn1c(=S)[nH]c2cc(C(=O)N3CCC(C(N)=O)CC3)ccc2c1=O	0	-8	u	2	2
O=C(CSc1ncn(-c2ccccc2)n1)Nc1ccc(Br)cn1	6	-1	21921*	1	-1
Cc1ccc2sc(N(CCCN(C)C)C(=O)c3ccc(Br)s3)nc2c1C	18	-10	3516	0	-8
CCCc1nc2c(C)ccc(C)c2c(N)c1CC	4	-7	22777*	u	1
FC(F)(F)c1nnc2c(Sc3ccccc3)nc3ccccc3n12	3	-5	5577	1	2
COc1ccc(C(=O)CSc2nnc(C3CC3)n2N)cc1	5	1	22665*	u	0
Cc1ccccc1-c1ccc(C(=O)NCc2ccccc2)o1	-2	-12	3818	0	2
CC(C)(C)NC(=O)C12CCC(C)(c3nc4ccccc4nc31)C2(C)C (centres undefined)	-6	-1	22617*	3	3
COc1ccc(S(=O)(=O)NCc2ccco2)cc1-c1nnc2c3ccccc3c(C)nn12	9	-5	20211*	7	6
CC(C)CN(C(=O)COC(=O)CSc1ccc(Br)cc1)C1CCS(=O)(=O)C1 (centres undefined)	4	0	3981	2	16
